Each structure is given as a SMILES string. Out of some 3,400 compounds screened, about 840 (25%) were called active. Roughly 11% stayed inconclusive and do not appear here. A selection follows. Measured potencies and affinities stand elsewhere. A number with no mark means an inactive call.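 Rule for the calls: active = fitted half-maximal concentration of signal decrease at or below twice the sample's top tested concentration; inconclusive = flat curve between -70 and -30 percent, or poor fit; inactive = flat within 30 percent, signal rise, or potency above limit.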

This assay is described as follows: inhibitors of Toxoplasma growth in IFN-γ-primed HeLa – cell-based, ME49Luc, luciferase, 72 h, dose response (AID 1259418). The settings on record: T. gondii ME49Luc in IFN-y HeLa, active compounds read low, -100% = high-dose IFN-γ control wells; at 19.5 µM unless noted.
In the case of `CN1C(=O)CCc2cc(NC(=O)C3CCCCC3)ccc21`, the max activity was 40.8%.
The figure for `CN1C(=O)CCc2cc(NC(=O)C3CCC3)ccc21` is 8.04%.
The figure for `COc1ccc(-c2nc(Nc3cc(OC)c(OC)c(OC)c3)c3ccccc3n2)cc1` is -9.87% [at 0.16 µM]; for `O=C(CCC1N=C2c3ccccc3N=C(SCc3cc(=O)n4cc(Cl)ccc4n3)N2C1=O)NCc1ccc2c(c1)OCO2` (stereo not given) it is -18.4% [at 10 µM].
As to `CCCCN(C)C(=O)Cn1c(=O)c(S(=O)(=O)c2ccccc2)cc2cc(C)ccc21`, the max activity is -7.02% [at 0.35 µM].
The figure for `COc1ccc(C(=O)N2CCC3(CC2)Nc2ccc(C)c(C)c2-n2cccc23)cc1` is 7.01% [at 0.68 µM]; for `Cc1ccc(S(=O)(=O)N2CCC(C(=O)NCCc3csc(-c4ccccc4)n3)CC2)cc1C` it is 12.1% [at 1.35 µM]; for `CCS(=O)(=O)N1CCC(C(=O)NCCc2csc(-c3ccccc3)n2)CC1` it is -17%.
The figure for `O=C(NCCc1csc(-c2ccccc2)n1)C1CCN(S(=O)(=O)c2ccccc2F)CC1` is 8.96% [at 0.16 µM]; for `Cc1ccc(S(=O)(=O)N2CCC(C(=O)NCCc3csc(-c4ccccc4)n3)CC2)c(C)c1` it is 19.2% [at 0.35 µM]; for `COc1ccc(-c2nc3c(s2)CN(C(=O)Nc2ccccc2C(F)(F)F)CC3)cc1` it is 102%.
To `Cc1nc(Nc2ccc(F)cn2)sc1C(=O)N1CCC(C(N)=O)(N2CCCCC2)CC1` belongs 6.22%; to `COc1ccccc1NC(=O)Nc1ccc(-c2nc(-c3cccc(Br)c3)co2)cc1`, 8.23%; to `Cc1ccc2c(c1)cc(S(=O)(=O)c1ccccc1)c(=O)n2CC(=O)NCCC(C)C`, -4.39% [at 5 µM].
Take `COc1ccc(-c2nc(N3CCN(c4cccc(Cl)c4)CC3)c3ccccc3n2)cc1`: the max activity is -7.34% [at 10 µM].
The figure for `COC(=O)c1ccccc1NC(=O)N1CCN(Cc2nc(-c3cccc(Cl)c3)oc2C)CC1` is 3.54% [at 2.6 µM]; for `COc1ccccc1NC(=O)CN1CCC2(CC1)N=C(c1ccc(Cl)cc1)C(=O)N2` it is -13.9% [at 1.35 µM].
The figure for `Cc1ccc(C)c(-c2coc(-c3ccc(NC(=O)CC(C)C)cc3)n2)c1` is -23% [at 10 µM]; for `COc1ccc(-c2nc(CSc3nc4c(c(=O)[nH]3)CN(Cc3ccccc3)CC4)c(C)o2)cc1` it is 9.43% [at 1.35 µM].
To `Cn1cnc2c1C(C(=O)O)CN(C(=O)c1ccsc1)C2` (stereo not given) belongs 44.9%.

Values taken from PubChem BioAssay AID1259418 (Broad Institute, 2018).
